Six1-Eya2 inh = qHTS Assay for Inhibitors of the Six1/Eya2 Interaction. AlphaScreen GST-Six1/His-Eya2 binding, biochemical; stronger effect = lower value. Homeobox protein SIX1 (Homo sapiens) + Protein phosphatase EYA2 (Homo sapiens), …. activity change, % (no concentration beside the values). 360,000 compounds, 0.56% hits; in the data active = activity change below about -65%; inconclusive = mostly about -30% to -63%; note: % is set by controls: 0 for no effect and ±100 for the full control effect
Target sequence (O00167 whole entry, looked up): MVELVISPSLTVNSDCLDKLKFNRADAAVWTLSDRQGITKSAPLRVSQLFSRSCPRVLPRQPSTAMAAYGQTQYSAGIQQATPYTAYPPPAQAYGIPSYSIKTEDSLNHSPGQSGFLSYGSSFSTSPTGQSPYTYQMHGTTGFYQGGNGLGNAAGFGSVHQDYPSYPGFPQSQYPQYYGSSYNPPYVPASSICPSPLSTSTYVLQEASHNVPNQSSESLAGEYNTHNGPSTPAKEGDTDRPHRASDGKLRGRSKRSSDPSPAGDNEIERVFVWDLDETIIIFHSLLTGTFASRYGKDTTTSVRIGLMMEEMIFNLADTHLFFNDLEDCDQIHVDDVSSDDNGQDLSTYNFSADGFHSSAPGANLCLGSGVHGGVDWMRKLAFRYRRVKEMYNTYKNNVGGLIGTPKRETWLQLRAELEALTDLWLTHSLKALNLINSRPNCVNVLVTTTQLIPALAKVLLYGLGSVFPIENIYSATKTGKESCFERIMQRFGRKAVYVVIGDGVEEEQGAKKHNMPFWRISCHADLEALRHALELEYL
Target sequence (Q15475 whole entry, looked up): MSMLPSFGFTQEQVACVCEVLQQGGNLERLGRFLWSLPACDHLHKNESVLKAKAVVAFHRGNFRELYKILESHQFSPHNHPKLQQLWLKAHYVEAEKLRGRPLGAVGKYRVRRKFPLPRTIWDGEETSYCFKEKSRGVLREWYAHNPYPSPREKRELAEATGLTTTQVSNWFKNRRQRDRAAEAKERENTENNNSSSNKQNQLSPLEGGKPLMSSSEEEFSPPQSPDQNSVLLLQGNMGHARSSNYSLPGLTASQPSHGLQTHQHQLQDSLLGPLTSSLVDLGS
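AlphaScreen luminescence read after one hour at 37 °C in darkness. Pin-transferred compounds met GST-Six1 and His-Eya2 protein (5X stock 250 nM/500 nM) plus glutathione donor and Ni-chelate acceptor beads (5X, 50 ug/mL).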
G9a inh = qHTS Assay for Inhibitors of Histone Lysine Methyltransferase G9a; Histone-lysine N-methyltransferase EHMT2 (Homo sapiens), Q96KQ7; G9a H3K9 monomethylation, AlphaScreen, 2 h; Potency, µM (titrated, usually from 102 µM), for inactives: top-dose activity, negative = inhibition, usual class: inhibitors; 350,000 compounds, 8.8% hits; note: potency is the fitted concentration of half-maximal effect; % is set by controls: 0 for no effect and ±100 for the full control effect; nearly all actives have a fitted effect of over 75% in size
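AlphaScreen read-out: biotin-H3K9 peptide (500 nM) methylation by 20 nM enzyme with 20 uM SAM, 2 h at room temperature after 15 min compound preincubation; anti-monomethyl H3K9 antibody plus donor/acceptor beads, 10 min dark.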
CtBP-E1A blk = qHTS Assay for Inhibitors of the CtBP/E1A Interaction; AID 651724, 2012; 340,000 compounds, 0.49% hits; AlphaScreen GST-E1A/His-CtBP binding, 1536-well; stronger effect = lower value; CtBP / adenovirus E1A interaction (AlphaScreen); activity change, % (test concentration not listed); in the data active = activity change below about -65%; inconclusive = mostly about -30% to -63%; note: % is set by controls: 0 for no effect and ±100 for the full control effect
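GST-E1A and His-tagged CtBP (125 nM each as 5X stock) were preincubated with pin-transferred compound for 2 h at 37 °C in the dark, then glutathione donor and nickel acceptor beads were added for 1 h before AlphaScreen reading.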
HP1b binding inh = HTS for Inhibitors of HP1-beta Chromodomain Interactions with Methylated Histone Tails; Chromobox protein homolog 1 (Homo sapiens), P83916; 390,000 compounds, 0.56% hits; Potency, µM (top dose mostly 114 µM), inactives show top-dose activity change, negative = inhibition, actives largely listed as inhibitors; AlphaScreen HP1-beta / biotin-H3K9me3 peptide binding; note: potency is the fitted concentration of half-maximal effect; nearly all actives have a fitted effect of over 70% in size
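AlphaScreen: HP1-beta (50 nM) preformed 30 min with biotin-H3(1-18)K9me3 peptide (50 nM) in PBS pH 7.4, 0.01% Tween-20. Compound added for 30 min at RT, then streptavidin donor/nickel chelate acceptor beads (10 ug/mL) for 30 min.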
JMJD2A Tudor = qHTS Assay for Inhibitors of JMJD2A-Tudor Domain | AlphaScreen JMJD2A-Tudor / H3K4me3 peptide binding | 390,000 compounds, 4.4% hits | Potency, µM (top dose mostly 114 µM), for the others: at the top dose activity change, negative = inhibition, usual class: inhibitors; note: potency is the fitted concentration of half-maximal effect; % is set by controls: 0 for no effect and ±100 for the full control effect; nearly all actives have a fitted effect of over 50% in size
BAZ2B block = qHTS Assay for Inhibitors of BAZ2B | 360,000 compounds, 4.4% hits | Potency, µM (titrated, usually from 114 µM), without a hit: at the top dose activity change, negative = inhibition, usual class: inhibitors | AlphaScreen BAZ2B-H3K14Ac peptide displacement | Bromodomain adjacent to zinc finger domain protein 2B (Homo sapiens), Q9UIF8; note: potency is the fitted concentration of half-maximal effect; % is set by controls: 0 for no effect and ±100 for the full control effect; nearly all actives have a fitted effect of over 60% in size
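Protein-peptide AlphaScreen: BAZ2B 50 nM, b-H3K14Ac 50 nM, 1x PBS pH 7.4 + 0.01% Tween-20. Preincubation 30 min RT; cpd 30 min RT (top 110 uM); beads 20 min RT, light-protected.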
An asterisk follows results filed as active; ! = not confirmed by another sample; [ ] = dose if it differs, or a comment. Hits are enriched below; roughly 10% of the tested compounds scored in any of these assays. Unless noted, calls come from the whole dose curve; as a rule, active = well fitted inhibition curve with a large enough effect; inconclusive = small, poorly fitted or top-dose-only effect; inactive = no such curve, though single readings can be large or run the other way.

Cc1ccc(C(=O)NN2C(=O)c3ccc(S(=O)(=O)c4ccc(C(=O)O)cc4)cc3C2=O)cc1 was read as Six1-Eya2 inh -5, G9a inh inconclusive, CtBP-E1A blk -5, HP1b binding inh 3%, JMJD2A Tudor 16µM* and BAZ2B block -3%.
Screening Cc1nn(-c2ccccc2)c(C)c1C1C(C#N)=C(N)Oc2n[nH]c(C)c21 (stereo not drawn) returned Six1-Eya2 inh 0, G9a inh inconclusive, CtBP-E1A blk 10, HP1b binding inh 31%, JMJD2A Tudor -6% and BAZ2B block -20%.
For COc1ccc(C2c3c(oc4ccccc4c3=O)C(=O)N2CCN2CCOCC2)cc1OC (stereo not drawn) the results were Six1-Eya2 inh -6, CtBP-E1A blk 9, HP1b binding inh 14% and JMJD2A Tudor 2%.
For CCN(CC)C(=O)Nc1ccc(OC[C@H](O)CNC(C)(C)C)c(C(C)=O)c1 the results were G9a inh -45%[12.7 µM].
Screening CC1=CC2=NC(=O)/C(=C\c3cccn3CCOc3ccccc3)C(=N)N2O1 returned Six1-Eya2 inh -2, G9a inh inconclusive, HP1b binding inh -7%, JMJD2A Tudor inconclusive and BAZ2B block inconclusive.
CCOc1ccccc1CNC(=O)C1CCN(Cc2cc3ccccc3n2Cc2ccccc2)CC1 was read as G9a inh 3%[59 µM], HP1b binding inh 18%, JMJD2A Tudor -8% and BAZ2B block -16%.
Screening COc1ccccc1NC(=O)N1CCC(CN2CCc3ccccc3C2)CC1 returned G9a inh -25%[59 µM], HP1b binding inh 17%, JMJD2A Tudor -15% and BAZ2B block -10%.
Oc1ccccc1-c1n[nH]c(=S)n1Cc1ccccc1 was read as Six1-Eya2 inh -4, G9a inh 2.8µM*, CtBP-E1A blk -1, HP1b binding inh 12%, JMJD2A Tudor 20µM* and BAZ2B block inconclusive.
`Clc1ccc(OCCNCCc2ccccc2)cc1` gave Six1-Eya2 inh 10, G9a inh inconclusive, HP1b binding inh 47%, JMJD2A Tudor 1% and BAZ2B block -5%.
COc1ccc(-c2noc(-c3ccc(N4CCC(C)CC4)c([N+](=O)[O-])c3)n2)cc1OC was read as G9a inh -9%[59 µM], HP1b binding inh 38%, JMJD2A Tudor -17% and BAZ2B block inconclusive.
Cc1ccc(C=C2C(=O)c3ccccc3C2=O)s1 was read as Six1-Eya2 inh -2, G9a inh inconclusive, CtBP-E1A blk 4, HP1b binding inh inconclusive, JMJD2A Tudor inconclusive and BAZ2B block 16µM*.
For O=C(Oc1cccc(C(=S)N2CCOCC2)c1)c1ccc([N+](=O)[O-])cc1 the results were Six1-Eya2 inh inconclusive, G9a inh 32µM*, CtBP-E1A blk -15, HP1b binding inh inconclusive, JMJD2A Tudor inconclusive and BAZ2B block inconclusive.
For Cc1ccc(NC(=S)NCC2CCCO2)cc1C (stereo not drawn) the results were Six1-Eya2 inh -3, G9a inh 0%[59 µM], CtBP-E1A blk 3, HP1b binding inh 28%, JMJD2A Tudor -3% and BAZ2B block -4%.
`CC(=NNc1nc2ccccc2o1)c1cc2ccccc2cn1` gave Six1-Eya2 inh -93*, CtBP-E1A blk -66*, HP1b binding inh -17% and JMJD2A Tudor 10µM*.
`CCn1ccc2cc(S(=O)(=O)N3CCCN(C(=O)Nc4cc(Cl)ccc4C)CC3)ccc21` gave G9a inh -1%[59 µM], HP1b binding inh 18%[57 µM], JMJD2A Tudor 1% and BAZ2B block 2%.
For O=[N+]([O-])c1ccc(C2=NN(CCO)C(=Nc3ccc(OC(F)(F)F)cc3)SC2)cc1 the results were Six1-Eya2 inh -13, G9a inh 16µM*, CtBP-E1A blk inconclusive, HP1b binding inh inconclusive, JMJD2A Tudor inconclusive and BAZ2B block inconclusive.
Screening COc1ccc(CNC(=O)C(C#N)c2nc3ccccc3nc2N2CCN(C)CC2)cc1 (stereo not drawn) returned Six1-Eya2 inh -6, G9a inh inconclusive, CtBP-E1A blk 4, HP1b binding inh inconclusive, JMJD2A Tudor 71µM* and BAZ2B block 50µM*.
`COc1ccccc1-c1nn2c(=O)cc(CN3CCN(C(=O)/C=C/c4ccccc4)CC3)nc2s1` gave G9a inh 17%[59 µM], HP1b binding inh 11%[57 µM], JMJD2A Tudor -18% and BAZ2B block 4%.
CCOc1cc(CO)cc(Br)c1OCC(=O)O was read as Six1-Eya2 inh -9, CtBP-E1A blk -1, HP1b binding inh 27% and JMJD2A Tudor -26%.
CCc1nnc(NS(=O)(=O)c2ccc(NC(=S)NC(=O)/C=C/c3ccc(F)cc3)cc2)s1 was read as Six1-Eya2 inh -12, G9a inh 89µM*, CtBP-E1A blk inconclusive, HP1b binding inh inconclusive, JMJD2A Tudor 56µM* and BAZ2B block 50µM*.
Cc1c(C(=O)Nc2ccc(C(=O)O)cc2)nnn1-c1ccccc1 was read as G9a inh -6%[59 µM], HP1b binding inh 9%, JMJD2A Tudor inconclusive and BAZ2B block 3%.
`COc1ccc(-n2c(C)cc(C(=O)Cn3c(NCCO)nc4ccccc43)c2C)cc1` gave Six1-Eya2 inh -11, G9a inh 50µM*, CtBP-E1A blk -17, HP1b binding inh inconclusive, JMJD2A Tudor inconclusive and BAZ2B block 50µM*.
`Cc1cccc(C)c1NC(=O)CSc1nnc(-c2ccco2)c(-c2ccco2)n1` gave Six1-Eya2 inh -67*, G9a inh 19%[0.501 µM], CtBP-E1A blk -26, HP1b binding inh 50µM*, JMJD2A Tudor 25µM* and BAZ2B block 2.5µM*.
O=C(c1cc([N+](=O)[O-])ccc1Cl)N1c2ccccc2Sc2ccccc21 was read as Six1-Eya2 inh inconclusive, G9a inh 8.9µM*, CtBP-E1A blk -10, HP1b binding inh -34%, JMJD2A Tudor inconclusive and BAZ2B block inconclusive.
COc1ccc(/C=C2\SC(=S)N(CCCC(=O)NNC(=O)c3ccccc3O)C2=O)cc1 was read as Six1-Eya2 inh -16, G9a inh 2%, HP1b binding inh inconclusive, JMJD2A Tudor -13%[11.4 µM] and BAZ2B block 50µM*.

Compound activity deposited in PubChem BioAssay by National Center for Advancing Translational Sciences (NCATS).
